Mtb UGM inh: inhibitors of M. tuberculosis UDP-galactopyranose mutase; P9WIQ1; purified UGM, fluorescence polarization probe displacement; inhibition, % at 10 µM; 0.06% of 320,000 active; in the data active = inhibition above about 10%, passing the limit was not always enough
Rv3671c protease: inhibitors of M. tuberculosis serine protease Rv3671c | P9WHR9 | 0.048% of 320,000 active | inhibition, % at 5.96 µM | AID 2606; in the data active = inhibition above about 38%;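 note: extracellular domain of Rv3671c used as enzyme; 0% = enzyme with DMSO and 100% = no enzyme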
Target sequence (P9WHR9 whole entry, looked up, the tested form may be a part): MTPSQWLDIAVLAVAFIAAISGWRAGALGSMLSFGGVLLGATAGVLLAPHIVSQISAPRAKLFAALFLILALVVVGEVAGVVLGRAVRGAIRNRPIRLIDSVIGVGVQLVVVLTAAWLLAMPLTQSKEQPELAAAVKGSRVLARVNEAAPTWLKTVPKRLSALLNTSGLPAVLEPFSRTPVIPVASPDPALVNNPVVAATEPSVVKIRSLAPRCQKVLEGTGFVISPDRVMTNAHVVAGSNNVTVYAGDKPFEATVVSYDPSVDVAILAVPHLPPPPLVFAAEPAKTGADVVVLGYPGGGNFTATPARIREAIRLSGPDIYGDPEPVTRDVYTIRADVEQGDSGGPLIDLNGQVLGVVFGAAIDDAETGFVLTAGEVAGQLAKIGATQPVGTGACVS
GDH-TPI inh: counter-screen for M. tuberculosis FBA inhibitors: GDH-TPI coupled enzymes; AID 588335; GDH-TPI coupled enzyme counterscreen, NADH absorbance; 1.2% of 360,000 active; inhibition, % at 4.8 µM; in the data active = inhibition above about 30%;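 note: 0% = DMSO wells and 100% = wells lacking the enzyme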
RecA intein inh: inhibitors of M. tuberculosis RecA intein splicing | P9WHJ3 | inhibition, % (concentration not given with the values) | 0.75% of 290,000 active | cell-free RecA intein splicing, fluorescence; in the data active = inhibition above about 30%;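 note: 0% = vehicle wells and 100% = reference inhibitor control wells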
Mtb betalactam: beta-lactam sensitization of Mtb H37Rv. M. tuberculosis H37Rv growth with meropenem, percent inhibition. inhibition, % at 25 µM. 0.27% of 330,000 active. AID 434955; call rule not given here;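 note: growth measured after seven days incubation then overnight dye step; 0% = bacteria only wells and 100% = bacteria with antibiotic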
FBA Mtb inh: inhibits M. tuberculosis FBA enzyme; purified M. tuberculosis FBA, fluorescence read-out; inhibition, % at 1 µM; 2.3% of 360,000 active; AID 588726; in the data active = inhibition above about 27%;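 note: 0% = vehicle and 100% = reference inhibitor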
* marks the source's active call; other numbers are inactive results; i = inactive; . = no result given; + = active, no number. This is a sample that favours compounds with a hit; in the whole collection about 4% have one here.

SMILES | Mtb UGM inh | Rv3671c protease | GDH-TPI inh | RecA intein inh | Mtb betalactam | FBA Mtb inh
Cc1ccccc1-n1c(=O)c(C#N)cc2c(=O)n3ccccc3nc21 | 1.5 | -2.1 | 18.3 | i | -2.7 | +
CCOC(=O)c1cc2c(nc1N)CC(C)(CC)OC2 (stereo not drawn) | 1.3 | 5.7 | 14.5 | 1.6 | 8.4 | 111.9*
COc1ccccc1NS(=O)(=O)c1ccc(N/N=C/c2ccccc2OCC(=O)O)c([N+](=O)[O-])c1 | 2.4 | 17.2 | 34.9* | -1.7 | -1.5 | -5.6
CCCCN(C(C)=O)c1c(CC)nc2ccc(C(=O)Nc3cccc(OCC(=O)N(C)C)c3)cn12 | . | . | 7.3 | . | . | 3.8
O=C(Nc1ccc2c(c1)COC2=O)c1ccc(Cl)c(Cl)c1 | -5.6 | -159.4 | 1.0 | -0.5 | -1.8 | -1.6
O=C(N/N=C/c1cnc2ccccc2n1)c1cccc(F)c1 | 1.2 | 3.9 | 36.7* | -3.4 | 4.9 | -3.2
Cc1ccc(S(=O)(=O)N2C[C@H]3C(=O)C[C@@H](c4ccc(Cl)cc4)N(S(=O)(=O)c4ccccc4C)[C@H]3C[C@H]2c2ccc(Cl)cc2)cc1 | . | . | -3.8 | . | . | 2.2
CC(=O)Oc1ccc(OC(C)=O)c2c1CC1(C)OC1(C)C2 (stereo not drawn) | . | . | -0.4 | . | . | -0.9
CCN(CC)C(=O)COc1ccc2oc(-c3ccco3)cc(=O)c2c1 | 0.8 | -14.7 | 24.8 | 0.8 | -7.4 | 134.3*
Nc1n[nH]c(N)c1N=Nc1ccccc1F | -2.6 | 4.7 | 38.0* | -1.3 | 7.3 | 1.0
COCCNC(=O)C1(C)CCCN(Cc2cccc(OC(=O)c3ccccc3)c2)C1 (stereo not drawn) | . | . | 8.0 | . | . | -0.4
Cc1ccc2c(C)c3ccc4ccccc4c3c[n+]2c1 | . | . | 11.5 | . | . | +
COc1ccccc1/C=N/NC(=S)Nc1cccnc1 | 0.4 | -3.7 | 26.8 | -2.9 | . | 2.9
CCOc1cc(-c2cc(-c3ccccc3)nc(N)c2C#N)ccc1O | 1.0 | -15.7 | -0.4 | 4.5 | 10.8 | 3.8
CCOC(=O)/C(C#N)=C1\C=CN(C)C(C)=N1 | 2.5 | -5.3 | 41.7* | 0.5 | -1.8 | -0.3
COc1ccc(NC(=O)c2cc3c(=O)n4ccccc4nc3n2C)c(OC)c1 | 0.4 | -4.4 | 4.4 | -0.4 | -1.7 | 1.6
Fc1ccccc1N1CC(c2ccccc2)C(c2cccs2)=N1 (stereo not drawn) | 1.0 | 0.1 | -2.8 | . | 5.5 | 161.0*
Cc1ccc(NC(=S)C2=C(O)c3ccccc3N(C)S2(=O)=O)cc1 | 2.5 | 5.7 | 38.4* | 0.8 | 26.0 | -7.3
COc1ccc(CCC2(C)NC(=O)N(C(C)C(=O)N3c4ccccc4CC3C)C2=O)cc1 (stereo not drawn) | 2.2 | 1.1 | 1.3 | . | 5.1 | -0.9
CCc1nc(Nc2cccc(F)c2)c2oc3ccccc3c2n1 | 0.2 | -16.2 | 7.9 | 2.4 | -5.0 | 15.2
O=C1CSC(c2cn(-c3ccccc3)nc2-c2cc3ccccc3oc2=O)N1Cc1ccco1 (stereo not drawn) | -1.4 | -4.4 | 31.4* | 10.5 | 0.5 | 2.1
N#Cc1nc(COc2ccccc2)oc1N1CCOCC1 | -2.6 | -0.6 | 2.9 | -1.2 | -4.1 | -4.3
COc1ccc(O)c(/C=N/NC(=S)Nc2cccc(S(=O)(=O)N(C)C)c2)c1 | -1.5 | 23.7 | 6.0 | -86.0 | -7.8 | 4.3
CCCCNC(=O)C1(C)CCN1C(=O)c1ccc(F)cc1Cl (stereo not drawn) | . | . | -8.8 | . | . | -2.8
O=C(NC1CCCC1)c1cc2c(=O)n3ccccc3nc2s1 | 0.5 | 0.4 | 18.9 | . | -12.7 | 178.0*
Cc1c(Cc2ccccc2)c(=O)oc2cc(OCC(=O)N3CCC(C(N)=O)CC3)ccc12 | 0.5 | -0.5 | 15.7 | . | -9.5 | 124.1*
COc1cccc(OCCn2cc(C(C)=O)c3ccccc32)c1 | -0.9 | 0.5 | 2.5 | . | 0.3 | 0.8
Fc1ccc(-c2ccnc3nc(-n4cccc4)nn23)cc1 | 1.0 | -13.4 | 2.6 | -2.8 | -4.8 | -6.0
c1cc(-c2ccc(N3CCOCC3)cc2)n2ccnc2c1 | . | . | 16.8 | . | . | +
O=C(O)c1cc(-n2[nH]c(=O)c3ccccc3c2=O)ccc1Cl | -2.4 | 0.1 | 4.5 | -1.9 | -2.8 | 1.3
